# HT1080-NT tox: kills 2HG-producing HT-1080-NT fibrosarcoma cells. AID 686970. HT-1080-NT fibrosarcoma viability, CellTiter-Glo ATP luminescence, 48 h. hit rate 1.6% among 360,000. Potency, µM (highest dose often 46.1 µM), inactives show at the top dose activity, negative = less viability, hits mostly cytotoxic;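 note: NT is the 2HG producing partner of a matched IDH1 knockdown line; potency is the fitted concentration of half-maximal effect; 0% = DMSO-treated cells and -100% = media-only wells without cells; nearly all actives have a fitted effect of over 55% in size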
#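 Fibrosarcoma NT cells, 750 per well in 5% FBS RPMI, were exposed to compound for 48 hours. Viability: CellTiter-Glo luminescence.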
# HT1080 IDH1KD tx: kills HT-1080 cells with IDH1 knockdown. hit rate 2% among 360,000. HT-1080 IDH1 knockdown viability, ATP luminescence, 48 h. Potency, µM (doses to about 46.1 µM), for the others: at the top dose activity, negative = toxicity, usual class: cytotoxic. AID 686971;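 note: potency is the fitted concentration of half-maximal effect; 0% = DMSO wells and -100% = cell-free medium wells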
#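 HT-1080-IDH1KD cells (IDH1 knocked down), 750/well in RPMI with 5% FBS, treated with compound 48 h at 37 degrees C. Viability by CellTiter-Glo luminescence, normalised to DMSO and no-cell wells; concentration-response curves classed.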
# TDP1 cell CPT: DT40-hTDP1 cell growth loss with CPT; chicken DT40 Tdp1-/-;hTDP1 cells + 20 nM CPT, ATP luminescence, 48 h; Potency, µM (doses to about 46.2 µM), inactives show top-dose activity change, negative = growth inhibition, most hits filed as inhibitors; hit rate 12% among 420,000; AID 686979; note: potency is the fitted concentration of half-maximal effect; nearly all actives have a fitted effect of over 55% in size
#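 Cell growth measured by CellTiter-Glo luminescence after a minimum 48 h, 37 C compound exposure with 20 nM CPT in Tdp1-knockout DT40 cells stably expressing hTDP1, seeded 400/well; qHTS titration format.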
# IL-1B inflam inh: inhibitors of inflammasome signaling (IL-1 beta secretion); THP-1 LPS/ATP IL-1B secretion, AlphaLISA, 16 h; active compounds read low; activity change, % at 57.5 µM; hit rate 4.7% among 360,000; in the data active = activity change below about -50%; inconclusive = mostly about -30% to -49%
#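 Secreted IL-1B measured by AlphaLISA bead assay after 16 h compound exposure of THP-1 cells; compounds (final up to 57.5 uM) added 1 h before LPS (250 ng/mL) and ATP (1.25 mM) stimulation; lower signal means less secretion.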
# TDP1 cell noCPT: qHTS for Inhibitors of human tyrosyl-DNA phosphodiesterase 1 (TDP1): qHTS in cells in absence of CPT; DT40 Tdp1-/- hTDP1 cells, no CPT, ATP luminescence, 48 h; Potency, µM (titrated, usually from 46.2 µM), inactives show at the highest dose activity change, negative = growth inhibition, hits mostly inhibitors; hit rate 15% among 420,000; note: potency is the fitted concentration of half-maximal effect; nearly all actives have a fitted effect of over 55% in size
#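 Chicken DT40 Tdp1-/- cells complemented with human TDP1, screened without camptothecin (DMSO vehicle only), 400 cells/well. Compounds pin-transferred, cells incubated at 37 °C for at least 48 hr. Growth read as ATP-dependent luminescence (CellTiter-Glo, 30 min at RT).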
# Active calls of the source: *; ? = inconclusive; . = no result shown; [ ] = another dose, or the depositor's remark. In the library only some 19% were active in any assay of this set; here they are far more common. Unless noted, calls come from the whole dose curve; as a rule, active = well fitted curve in the direction sought with a large enough effect; inconclusive = small, poorly fitted or top-dose-only effect, or another doubt; inactive = no such curve, though single readings can be large; an effect the other way counts as inactive or inconclusive. Unless noted, % is set by controls: 0 for no effect and ±100 for the full control effect.
SMILES,HT1080-NT tox,HT1080 IDH1KD tx,TDP1 cell CPT,IL-1B inflam inh,TDP1 cell noCPT
Cn1c(SCC(=O)NCc2ccco2)nnc1-c1ccc(NC(=O)c2ccccc2)cc1,.,.,-7%,.,?
COc1cccc(CNC(=S)Nc2ccc3c(c2)c(=O)n(C)n3Cc2ccccc2)c1,25%,0%,?,-11,?
COc1ccc(NC2c3ccccc3C(=O)N2Cc2ccc3c(c2)OCO3)cc1 (stereo unspecified),-15%,-16%,?,-17,?
CCCOc1ccc(C(=O)Nc2ccc(Cl)cn2)cc1,1%,-1%,-18%,?,-21%
CCOc1ccc(-n2nc(CO)c(C(=O)NCC(c3ccccc3)c3ccccc3)n2)cc1,.,.,-6%,.,-2%
CSc1ccc(CN2CCC2(C)C(=O)Nc2cccc(Oc3ccccc3)c2)cc1 (stereo unspecified),-9%,-11%,18µM*,15,15µM*
COc1ccc(C(=O)N(C)C2CCCc3ccccc32)cc1OC1CCN(C(C)C)CC1 (stereo unspecified),5%,15%,21µM*,-1,?
COc1cccc(OCCCn2cc(/C=C3/C(=N)N4C=C(C)SC4=NC3=O)c3ccccc32)c1,?,?,8.2µM*,8,6.5µM*
CC(C)Cn1c(-c2ccc(Br)cc2)c[nH]c1=S,-8%,0%,16µM*,-10,15µM*
COc1ccc(N2CCN(C(=O)[C@H](C)N3C(=O)C4CC=CCC4C3=O)CC2)cc1 (stereo partly specified),-5%,-4%,-8%,-2,-6%
CCn1c(=O)c2[nH]c(Cl)nc2n(CC)c1=O,-7%,?,?,-10,?
COc1ccc(C(C(=O)NC2CCCC2)N(C(=O)c2ccoc2C)c2ccccc2)cc1 (stereo unspecified),-18%,-1%,?,-3,?
COc1ccc(CCNc2nc(SCc3cccc(Cl)c3)nc3ccccc23)cc1OC,.,.,?,.,8.2µM*
COc1ccc(-c2noc(CN(C(C)C)S(=O)(=O)c3ccc(Br)cc3)n2)cc1,.,.,?,.,23µM*
COc1ccc(N2C(=O)c3ccc(C(=O)OC(C)C)cc3C2=O)cc1,-23%,0%,6.5µM*,4,5.8µM*
C#Cc1cccc(Nc2nc(NCCOC)nc3ccsc23)c1,?,?,16µM*,-8,21µM*
Cc1cc2n(n1)CCCN2C(=O)Nc1cccc(C)c1C,.,.,-14%,.,-10%
CC(=O)NS(=O)(=O)c1ccc(NC(=O)c2ccc3c(c2)OCO3)cc1,9%,12%,5%,15,10%
NNC(=O)CNC(=O)c1cccc(Br)c1,-2%,-2%,-13%,2,-15%
COc1cccc(/C=N/NC(=O)c2nc(-c3ccccc3)cc(-c3ccccc3)n2)c1O,?,?,12µM*,11,9.2µM*
O=C(Nc1ccc(S(=O)(=O)N2CCOCC2)cc1)c1ccc(Cl)c([N+](=O)[O-])c1,?,-33%,13µM*,-96*,13µM*
COCCN(Cc1cccs1)S(=O)(=O)c1cc(-c2cc(C)no2)ccc1C,.,.,?,.,21µM*
CCCCOc1ccc(NC(=O)CSc2ccc(C(=O)O)cn2)cc1,.,.,-2%,.,11%
CCOc1ccc(C(C(=O)NC2CCCC2)N(Cc2ccccc2)C(=O)c2nsc(Cl)c2Cl)cc1 (stereo unspecified),?,-27%,21µM*,?,18µM*
Cc1ccc(Cl)cc1N1CCN(CC(=O)NC2CCCc3ccccc32)CC1 (stereo unspecified),?,?,?,-9,16µM*
SMILES,HT1080-NT tox,HT1080 IDH1KD tx,TDP1 cell CPT,IL-1B inflam inh,TDP1 cell noCPT
COc1ccc(CCNC(=O)C2CCN(S(=O)(=O)c3cnc[nH]3)CC2)cc1OC,6%,11%,6%,1,-2%
COc1ccc(C2c3c(-c4cc(Cl)c(C)cc4O)n[nH]c3C(=O)N2Cc2cccnc2)cc1OC (stereo unspecified),-6%,-2%,-19%,?,?
COc1cccc(C2C=C(c3ccc(Br)s3)Nc3ncnn32)c1OC (stereo unspecified),6%,5%,?,-18,?
CCOC(=O)c1ccc(CN(Cc2ccccc2C)S(=O)(=O)c2ccc(F)c(C(=O)Nc3cccc(OC)c3)c2)cc1,.,.,0%,.,-16%
CCc1ccc(-n2nc3ccc(NC(=O)COc4ccc(OC)cc4)cc3n2)cc1,.,.,-15%,.,-3%
CC(C)(C)n1ncc2c(=O)n(CC(=O)NCc3ccccc3)cnc21,16µM*,16µM*,8.2µM*,27,6.5µM*
Cc1cc(C(=O)Nc2cccc(S(=O)(=O)N3CCOCC3)c2)c2ccccc2n1,-3%,0%,?,23,23µM*
COc1cc2c(cc1NC(=O)C(C)NCc1ccccc1)oc1ccccc12 (stereo unspecified),?,?,?,-6,16µM*
OC(COc1ccc(OCC(O)CN2CCCCC2)cc1)CN1CCCCC1 (stereo unspecified),-15%,-17%,-25%,?,?
Cc1ccc(CN2C(=O)C3(c4ccccc42)N(c2cccc(F)c2)C(=O)CS3(=O)=O)cc1 (stereo unspecified),.,.,15µM*,.,?
Cc1cc(C)cc(C(=O)NCc2nc(-c3cccc(NC(=O)c4ccccn4)c3)oc2C)c1,.,.,0%[9.04 µM],.,-11%
CCCCN(C)CCNC(=O)c1cc2c(=O)n(C)c3ccccc3c2n1C,.,.,?,.,23µM*
O=C(Nc1cccnc1)c1ccc(-c2cc(Cl)ccc2Cl)o1,-6%,0%,?,-16,21µM*
Cc1cccc(Cn2cccc2CNS(=O)(=O)c2ccccc2F)c1,.,.,-19%,.,?
CCCCCCNC(=O)N[C@@H](C(=O)NCCC[C@H]1CN2C(=NC[C@@H]2Cc2ccccc2)N1CCc1cccc(OC)c1)C(C)C,0%,-2%,4.1µM*,-91*,4.6µM*
Cc1ccc(Cn2c(SCc3ccc(C(=O)NC4CCCCC4)cc3)nc3ccncc32)cc1,.,.,?,.,21µM*
CCOc1ccc2c(c1)sc1nc(=O)n(-c3ccc(Cl)c(Cl)c3)c(=O)n12,.,.,-6%,.,-12%
COc1ccc(C(=O)c2cc3cccc(OC)c3o2)cc1,18%,0%,-22%,-6,7%
COc1ccc(CNc2nc(-c3ccccc3CN(C)C)nc3ccccc23)c(OC)c1,.,.,10µM*,.,7.3µM*
COCCN1CCN(C(=O)c2cnn(-c3nccc(-c4ccco4)n3)c2C(C)C)CC1,.,.,16%[9.04 µM],.,-3%

# High-throughput results: PubChem BioAssay, National Center for Advancing Translational Sciences (NCATS)
